# High-throughput results (PubChem BioAssay)
# Sampled rows, rich in hits. Any-hit rate of the full collection: about 2.1%.
# ARNT-TACC3 inh = ARNT/TACC3 interaction disruption; AlphaScreen His-ARNT PAS-B/GST-TACC3 binding, luminescence; TACC3 fragment carries E629A point mutation; inhibition, % at 9.99 µM; actives 0.66% (n = 390,000); AID 623870;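 active means mean inhibition of replicates at least 50% and at least half of replicates each reaching 50%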;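 further: 0% = complete ARNT plus TACC3 wells and 100% = ARNT alone without TACC3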
# SIRT5 inh = inhibitors of human sirtuin-5 desuccinylase; Purified SirT5, succinyl-peptide AMC, trypsin-coupled fluorescence; inhibition, % at 15 µM; actives 1.1% (n = 330,000); in the data active means inhibition above about 15%
# Target sequence (Q9NXA8 whole entry, looked up): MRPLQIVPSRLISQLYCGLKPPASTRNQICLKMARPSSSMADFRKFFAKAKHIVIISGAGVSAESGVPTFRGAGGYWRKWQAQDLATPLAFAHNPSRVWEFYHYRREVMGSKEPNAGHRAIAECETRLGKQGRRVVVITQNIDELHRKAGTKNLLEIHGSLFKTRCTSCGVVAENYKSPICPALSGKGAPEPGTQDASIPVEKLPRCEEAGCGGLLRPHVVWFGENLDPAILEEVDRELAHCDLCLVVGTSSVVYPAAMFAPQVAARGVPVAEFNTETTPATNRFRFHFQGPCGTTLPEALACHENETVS
# PfHsp90 set2 = growth inhibition of yeast expressing Plasmodium Hsp90; S. cerevisiae expressing PfHsp90, BacTiter-Glo ATP, 48 h; yeast lacking PDR1 and PDR3 efflux regulators; inhibition, % at 9.4 µM; actives 0.32% (n = 310,000); AID 504621;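 active means every replicate shows inhibition above about 80%, whatever the replicate mean, limit read from the data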;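 further: 0% = DMSO neutral controls and 100% = 20 µM radicicol positive controls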
# NSD2 HMT inh = blocks human histone methyltransferase NSD2 | NSD2 peptide methylation, AlphaScreen, 120 min | inhibition, % at 12.5 µM | actives 0.54% (n = 310,000) | O96028 | AID 743445; in the data active means inhibition above about 50%
# Casp6 inh = caspase-6 (human) enzyme inhibition | P55212 | purified caspase-6, Z-VEID-R110 cleavage fluorescence | inhibition, % at 12.5 µM | actives 0.53% (n = 350,000);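 active means mean inhibition across replicates at least about 35%, with every replicate also reaching that limit, limit read from the data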;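 further: 0% = median of neutral control wells and 100% = no fluorescence left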
# Target sequence (P55212 24-179 limits assumed): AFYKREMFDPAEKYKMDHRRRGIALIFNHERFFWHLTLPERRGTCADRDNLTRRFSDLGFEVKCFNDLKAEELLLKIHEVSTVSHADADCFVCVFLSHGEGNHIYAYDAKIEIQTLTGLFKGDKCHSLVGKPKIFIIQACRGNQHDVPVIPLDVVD
# Target sequence (P55212 194-293 limits assumed): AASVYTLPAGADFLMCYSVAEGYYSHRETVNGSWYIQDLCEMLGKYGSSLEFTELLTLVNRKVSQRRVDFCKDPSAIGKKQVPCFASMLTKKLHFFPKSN
# An asterisk follows results filed as active; / = no result given.
SMILES,ARNT-TACC3 inh,SIRT5 inh,PfHsp90 set2,NSD2 HMT inh,Casp6 inh
COc1ccc(CN(C)C[C@@H]2Oc3ccc(NS(=O)(=O)c4c(C)noc4C)cc3CC(=O)N([C@@H](C)CO)C[C@@H]2C)cc1,/,24*,/,/,-1
C/C(CC(=O)Nc1cc(Cl)ccc1C)=N\NC(=O)C(=O)N1CCCC1,5,28*,21,-1,-1
CC(=O)c1ccccc1NS(=O)(=O)c1cccc2nonc12,0,2,17,-1,2
COc1ccc(C#Cc2ccc3c(c2)O[C@H](CN(C)S(=O)(=O)c2ccccc2F)[C@@H](C)CN([C@@H](C)CO)S3(=O)=O)cc1,6,15*,/,/,6
CN1CCN(C(=O)C[C@@H]2C[C@@H]3c4cc(NC(=O)NC5CCCC5)ccc4O[C@@H]3[C@@H](CO)O2)CC1,-3,-3,/,/,1
C[C@@H]1CN([C@H](C)CO)S(=O)(=O)c2ccc(C#CC3CC3)cc2O[C@@H]1CN(C)Cc1cccnc1,0,2,/,/,3
CC(C)C(=O)Nc1ncc(Cc2ccccc2Cl)s1,4,1,19,-1,0
C[C@H]1CN([C@@H](C)CO)C(=O)c2cc(/C=C/c3ccccc3)cnc2O[C@@H]1CN(C)C(=O)C1CCCCC1,13,-8,/,/,-2
C[C@@H]1CN([C@@H](C)CO)C(=O)c2cc(C3=CCCCC3)cnc2O[C@@H]1CN(C)C(=O)Cc1ccccc1,-4,1,/,/,-3
CCCC#Cc1cnc2c(c1)C(=O)N([C@H](C)CO)C[C@@H](C)[C@@H](CN(C)C(=O)CN1CCOCC1)O2,/,3,/,/,-1
Cc1noc(C)c1NC(=O)Nc1cccc2c1O[C@H](CN(C)S(=O)(=O)c1cccs1)[C@H](C)CN([C@H](C)CO)C2=O,-4,-7,/,/,-2
COc1ccc2c3c([nH]c2c1)[C@@H](CO)N(Cc1ccccc1)CC31CN(C)C1,/,2,/,/,-3
COC(=O)C[C@@H]1CC[C@H]2[C@H](COc3ccc(NS(C)(=O)=O)cc3C(=O)N2C)O1,0,/,/,/,/
COc1ccc(Cl)cc1C(Nc1cccnc1)c1ccc2cccnc2c1O (stereo unspecified),15,-3,104*,-1,8
COc1ccc(N2CCN(C(=O)CCNS(=O)(=O)c3ccc(C)cc3)CC2)cc1,1,-6,2,3,36*
CCCNC(=O)N1CC2(C1)[C@@H](c1ccccc1)[C@@H](CO)N2Cc1ccccn1,/,1,/,/,-1
C[C@H](CO)N1C[C@H](C)[C@@H](CN(C)C(=O)Nc2ccc3c(c2)OCO3)OCCCC[C@H](C)Oc2ccc(NC(=O)Nc3ccccc3)cc2C1=O,10,11,/,/,-3
O=C(Nc1cccc(Cl)c1)N1C[C@@H]2[C@H](c3ccccc31)[C@H](CO)N2C(=O)C1CCCC1,1,1,/,/,1
C[C@@H]1CN([C@@H](C)CO)C(=O)c2cccc(NC(=O)Nc3ccccc3)c2O[C@@H]1CN(C)Cc1ccc(C(F)(F)F)cc1,-4,103*,/,/,-1
O=C(CCC(=O)OCc1ccc(Br)cc1)Nc1ccccc1,-9,35*,-1,-1,2
O=C(c1ccc(OC2CCN(Cc3ccccc3O)CC2)cc1)N1CCCCC1,2,0,9,12,-3
COc1ccccc1-c1ccc2n(c1=O)C[C@@H]1[C@@H](CO)[C@H](C(=O)N3CCCCC3)[C@H]2N1CC1CC1,-2,20*,/,/,-1
CCCN(C)C[C@H]1Oc2cc(-c3ccncc3)ccc2S(=O)(=O)N([C@H](C)CO)C[C@H]1C,2,17*,/,/,0
COc1ccc2c(c1)c(=O)oc1c(C)c(OC(C)C(=O)N[C@@H](Cc3c[nH]c4ccc(O)cc34)C(=O)O)ccc12 (stereo partly specified),31,3,8,/,39*
CCn1c(Cc2ccccc2)n[nH]c1=S,-3,31*,6,10,1
SMILES,ARNT-TACC3 inh,SIRT5 inh,PfHsp90 set2,NSD2 HMT inh,Casp6 inh
CCCCCCCCCCOC(=O)Cn1c(COc2cccc(C)c2)[n+](C)c2ccccc21,1,13,105*,18,-73
CN1C(=O)c2cc(NC(=O)C3CC3)ccc2OC[C@@H]2O[C@@H](CC(=O)NC3CCC3)CC[C@@H]21,/,0,/,/,2
COc1ccc(NC(=O)Nc2ccc3c(c2)C(=O)N([C@H](C)CO)C[C@@H](C)[C@@H](CN(C)Cc2ccc(C(F)(F)F)cc2)O3)cc1,-2,21*,/,/,-1
O=C(OCC(=O)C12CC3CC(CC(C3)C1)C2)c1ccc(O)cc1O,0,-2,101*,2,4
NCC[C@@H]1CC[C@@H](NC(=O)C2CCC2)[C@@H](CO)O1,5,8,/,/,0
CCNc1nc(NCC)nc(OCCOC(=O)Nc2ccccc2)n1,8,-2,-34,0,-1
CCCNC(=O)C[C@H]1CC[C@H]2[C@H](COc3ccc(NC(=O)Nc4cccc(C)c4)cc3C(=O)N2C)O1,1,-1,/,/,1
O=[N+]([O-])c1cccc(S(=O)(=O)N/N=C\c2ccc3c(c2)OCO3)c1,1,20*,1,0,2
CN1C(=O)CC(Sc2ccccc2C(=O)O)C1=O (stereo unspecified),1,-4,3,-2,35*
C[C@H](CO)N1C[C@H](C)[C@H](CN(C)Cc2ccc(Oc3ccccc3)cc2)Oc2ccc(NS(=O)(=O)c3ccccc3)cc2CC1=O,2,12,/,/,52*
CO[C@@H]1CN(C)C(=O)c2ccc(NS(=O)(=O)c3ccccc3)cc2OC[C@H](C)N(Cc2cccnc2)C[C@H]1C,2,2,/,/,0
Cc1cccc(C(=O)NC2CCN(C(=O)Nc3ccc(F)cc3)CC2)c1,-9,-5,-1,12,-5
CCN(CC)c1ccc(S(=O)(=O)N2CCOCC2)cc1NC(=O)CN1CCN(Cc2ccccc2)CC1,8,29*,-6,5,-2
C[C@@H]1CCCCO[C@@H](CN(C)C(=O)Nc2ccc(C(F)(F)F)cc2)[C@H](C)CN([C@@H](C)CO)C(=O)c2cc(NS(=O)(=O)c3ccc(Cl)cc3)ccc2O1,-8,19*,/,/,0
C[C@@H]1CN([C@H](C)CO)C(=O)c2cc(NS(=O)(=O)c3ccc(F)cc3)ccc2O[C@@H](C)CCCCO[C@@H]1CN(C)Cc1ccccc1,5,12,/,/,0
O=C(C[C@H]1CC[C@H]2[C@@H](COC[C@H](O)CN2CC2CCCC2)O1)NCC1CC1,/,0,/,/,-1
COc1cccc(S(=O)(=O)N(C)C[C@@H]2Oc3ncc(-c4cccc(C(F)(F)F)c4)cc3C(=O)N([C@H](C)CO)C[C@@H]2C)c1,-4,20*,/,/,1
CCC(=O)N1[C@H](CO)[C@@H](c2ccc(-c3ccc(C#N)cc3)cc2)C12CN(C(C)=O)C2,/,-3,/,/,0
C[C@H]1CN([C@@H](C)CO)C(=O)c2cc(NS(=O)(=O)c3ccc(Cl)cc3)ccc2O[C@H]1CN(C)Cc1ccc(Cl)c(Cl)c1,12,23*,/,/,/
Cc1onc(-c2ccccc2)c1C(=O)NC(=S)NNC(=O)c1ccccc1O,58*,1,101*,0,-2
COC(=O)c1ccccc1CSc1nsc(/C=C/N(C)C)c1C#N,-12,1,0,3,37*
O=C(CN1CCC(C(=O)c2ccc3c(c2)OCCO3)CC1)NCc1ccc(F)cc1,1,3,15,11,3
O=C(NCCCn1ccnc1)C(=O)NCC1OCCCN1S(=O)(=O)c1ccc(Cl)cc1 (stereo unspecified),3,/,10,-3,/
